For 34 molecules, inhibition results are on record in ChEMBL document CHEMBL1961873, “Compounds: GSK PKIS; Assays: Nanosyn kinase panel” (2012).
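Further: reported value is the mean percent inhibition of NEK9.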

The target of the assay is T1, Serine/threonine-protein kinase Nek9 (Homo sapiens) (UniProt Q8TD19).
T1 sequence (whole entry): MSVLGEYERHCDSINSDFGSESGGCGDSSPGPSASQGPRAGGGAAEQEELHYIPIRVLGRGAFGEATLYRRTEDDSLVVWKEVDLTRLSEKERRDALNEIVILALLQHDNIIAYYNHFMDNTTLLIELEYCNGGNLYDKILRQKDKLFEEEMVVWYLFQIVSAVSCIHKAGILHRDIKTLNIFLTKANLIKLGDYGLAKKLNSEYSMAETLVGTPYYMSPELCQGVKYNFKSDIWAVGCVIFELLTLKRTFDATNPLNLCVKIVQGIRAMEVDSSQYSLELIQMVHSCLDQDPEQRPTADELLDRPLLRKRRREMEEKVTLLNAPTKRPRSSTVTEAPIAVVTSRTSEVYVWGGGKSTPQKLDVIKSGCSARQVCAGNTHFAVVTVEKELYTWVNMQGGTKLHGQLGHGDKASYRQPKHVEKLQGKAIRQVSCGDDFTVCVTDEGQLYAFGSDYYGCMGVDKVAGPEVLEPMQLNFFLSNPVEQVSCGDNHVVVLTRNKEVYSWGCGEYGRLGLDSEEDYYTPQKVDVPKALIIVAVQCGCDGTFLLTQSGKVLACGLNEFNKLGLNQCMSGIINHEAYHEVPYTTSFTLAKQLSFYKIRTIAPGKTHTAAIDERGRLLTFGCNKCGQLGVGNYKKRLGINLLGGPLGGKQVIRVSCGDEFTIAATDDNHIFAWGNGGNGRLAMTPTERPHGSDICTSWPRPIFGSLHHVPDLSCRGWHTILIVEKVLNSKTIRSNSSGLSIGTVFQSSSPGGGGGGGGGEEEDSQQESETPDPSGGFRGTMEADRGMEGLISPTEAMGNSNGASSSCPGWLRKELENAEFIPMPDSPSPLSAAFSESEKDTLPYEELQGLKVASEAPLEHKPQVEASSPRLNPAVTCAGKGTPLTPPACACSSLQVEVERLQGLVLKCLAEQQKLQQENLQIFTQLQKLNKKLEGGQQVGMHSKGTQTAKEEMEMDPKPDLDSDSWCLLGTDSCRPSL
To be noted: at 0.1 µM.
For the molecule `C/C(Nc1ccc(S(N)(=O)=O)cc1)=C1/C(=O)Nc2ccccc21`, the inhibition was 2.83%.

For the molecule `NC(=O)Cc1ccccc1Oc1nccc(-c2c(-c3ccc(F)cc3)ncn2C2CCNCC2)n1`, the inhibition turned out to be 10.9%.

On to `Fc1ccc(-c2ncn(CCCN3CCOCC3)c2-c2ccncc2)cc1`, for which the inhibition stood at 0.56%.

Consider `c1ccc(Oc2ccc(Nc3ncc(-c4ccccc4)o3)cc2)cc1`, for which the inhibition turned out to be 0.25%.

Take `COc1ccc2cc(-c3c(-c4ccncc4)nc(-c4ccc(S(C)(=O)=O)cc4C)n3C)ccc2c1`: the inhibition came out at 6.52%.

For `O=C(NCC1CC1)c1ccc(-c2cccc(C(=O)NC3CC3)c2)cc1`, the inhibition amounted to 9.43%.

Take `O=C(Nc1ccc(Oc2ccc3[nH]c(NC(=O)c4ccccc4)nc3c2)cc1)Nc1cc(C(F)(F)F)ccc1F`: the inhibition is 9.72%.

As for `COc1cc2ncn(-c3cc(OCCc4ccccc4)c(C(N)=O)s3)c2cc1OC`, the inhibition came out at 1.66%.

For the molecule `C[C@@H](Oc1cc(-n2cnc3ccc(OCC4CCN(C)CC4)cc32)sc1C(N)=O)c1ccccc1Cl`, the inhibition amounted to 77.4%.

Take `CS(=O)(=O)CCNCc1cc(-c2cc3c(Nc4ccc(OCc5cccc(F)c5)c(Cl)c4)ncnc3s2)cs1`: the inhibition was 9.93%.

`CCc1nccc2c1nc(-c1nonc1N)n2CC`: the inhibition was 0.19%.

In the case of `COc1cccc(/C=N/Nc2ncnc3c2cnn3-c2cccc(OC)c2)c1`, the inhibition was found to be 7.75%.

As for `COc1ccc2cc(-c3c(-c4ccncc4)nc(-c4ccc([S+](C)[O-])cc4C)n3C)ccc2c1` (centres undefined), the inhibition amounted to 3.4%.

With `O=C(Nc1n[nH]c2nc(-c3ccco3)ccc12)C1CC1`, the inhibition amounted to 6.28%.

Turning to `Cc1ccc(C(=O)NC(C)C)cc1-c1ccc(C(=O)NCC2CC2)cc1`, the inhibition was determined as 3.16%.

On to `FC(F)(F)c1cccc(Nc2nccc(-c3cnn4nc(-c5ccccc5)ccc34)n2)c1`, for which the inhibition was 8.12%.

Regarding `O=C(Nc1n[nH]c2cc(-c3cc(F)ccc3F)ccc12)C1CC1`, the inhibition came out at 11.6%.

On to `CN(c1ccc(NC(=O)Nc2c(Cl)cccc2Cl)cc1)c1ccnc(Nc2cccc(CS(C)(=O)=O)c2)n1`, for which the inhibition was -4.22%.

As to `COc1cc2ncn(-c3cc(OCc4ccccc4C(F)(F)F)c(C(C)=O)s3)c2cc1OC`, the inhibition was 8.54%.

With `COc1cc(Nc2ncc3c(C)nc(-c4cccc(Oc5ccccc5)c4)n3n2)cc(OC)c1OC`, the inhibition stood at 29%.

For `CNC(=O)c1cncc(/C=C/c2c(C)cccc2C)c1`, the inhibition is -0.53%.

Regarding `NCc1ccc(-n2c(-c3nonc3N)nc3cnccc32)cc1`, the inhibition is 2.32%.

Consider `O=C1Nc2ccc(I)cc2C1=Cc1cc(Br)c(O)c(Br)c1`, for which the inhibition is 9.81%.

Take `NS(=O)(=O)c1ccc(Nc2cc(-c3ccc(O)c(F)c3)n[nH]2)cc1`: the inhibition was found to be 5.12%.

For the molecule `CN(C)c1ccc2c(c1)/C(=C/Nc1ccc(S(N)(=O)=O)cc1)C(=O)N2`, the inhibition was -1.19%.

As for `Fc1ccc(-c2ncn(C3CCNCC3)c2-c2ccnc(Oc3ccc(F)c(F)c3)n2)cc1`, the inhibition was determined as 6.39%.

Take `N#Cc1ccc(Oc2nccc(-c3c(-c4ccc(F)cc4)ncn3C3CCNCC3)n2)cc1`: the inhibition stood at 9.06%.

In the case of `COc1cc(C)c(N(C)C(=O)CN(C)C)cc1Nc1nc(Nc2cccc(F)c2C(N)=O)c2cc[nH]c2n1`, the inhibition is 5.24%.

As to `COc1cc2ncn(-c3cc(OCc4cccs4)c(C(N)=O)s3)c2cc1OC`, the inhibition amounted to 5.68%.

`CCc1cccc(CC)c1/C=C/c1cncc(C(=O)NC)c1`: the inhibition was 8.92%.

With `COc1ccc(C2=C(N3CCc4ccccc43)C(=O)NC2=O)cc1`, the inhibition worked out at 11.3%.

For the molecule `Fc1ccc(-c2c(-c3ccncc3)nc3n2CCS3)cc1`, the inhibition amounted to 5.56%.

`CCS(=O)(=O)c1ccc(OC)c(Nc2ncc(-c3ccccc3Cl)o2)c1`: the inhibition came to 4.12%.

`CN(C)CCOc1ccc(-c2cc(-c3ccc4c(c3)CCC4=NO)c(-c3ccncc3)o2)cc1`: the inhibition was -0.48%.
